Bioassay records (PubChem BioAssay)
An excerpt weighted towards active compounds, which were near 28% of everything screened.
CYP2C9 inhib: inhibitors of human CYP2C9. inhibition, % at 5 µM. P11712. AID 777. CYP2C9 Supersomes, luciferin-H conversion, luminescence. 96,000 compounds, 20% hits;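 active = blocking of liver enzyme CYP2C9 beyond about 50% at 5 µM, limit read from the data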
Target sequence (P11712 whole entry, looked up): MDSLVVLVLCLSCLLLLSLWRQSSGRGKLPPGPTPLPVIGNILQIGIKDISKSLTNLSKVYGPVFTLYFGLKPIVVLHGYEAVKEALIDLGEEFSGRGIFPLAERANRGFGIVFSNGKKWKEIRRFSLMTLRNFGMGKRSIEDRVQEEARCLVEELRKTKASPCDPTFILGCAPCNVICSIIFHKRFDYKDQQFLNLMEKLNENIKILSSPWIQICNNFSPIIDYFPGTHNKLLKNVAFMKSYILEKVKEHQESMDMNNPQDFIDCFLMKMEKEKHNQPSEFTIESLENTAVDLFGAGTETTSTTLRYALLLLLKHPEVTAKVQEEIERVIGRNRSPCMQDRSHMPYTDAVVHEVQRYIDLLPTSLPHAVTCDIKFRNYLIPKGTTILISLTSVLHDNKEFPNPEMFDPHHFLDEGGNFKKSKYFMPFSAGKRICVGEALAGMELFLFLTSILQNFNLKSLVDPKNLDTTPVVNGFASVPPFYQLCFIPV
CYP2C9 activ: increases human cytochrome P450 2C9 activity; P11712; recombinant CYP2C9, luciferin-H conversion, luminescence; active compounds read high; factor 1 = untreated enzyme, 0 = blocked; activation factor at 5 µM; 96,000 compounds, 1.4% hits; AID 1024;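 active = activation factor of 2 or more for CYP2C9 at a 5 µM dose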;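 note: 0 = sulfaphenazole-blocked wells and 1 = vehicle-only wells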
CYP2C19 inhib: blocks human cytochrome P450 2C19; CYP2C19 Supersomes, luciferin-H EGE luminescence, 30 min; 96,000 compounds, 21% hits; AID 778; inhibition, % at 5 µM;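 active = CYP2C19 inhibition above a set limit at 5 µM in the primary screen, cut at about 50% in these data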;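 note: plate controls were negative control wells for no effect and 2.5 mM tranylcypromine positive control for full effect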
Mac1 fbg inh: CD11b/CD18-fibrinogen binding inhibition. K562 CD11b/CD18 adhesion to fibrinogen, ATPlite luminescence; Mn2+ added to activate the integrin. inhibition, % at 10 µM. 93,000 compounds, 0.54% hits;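 active = primary inhibition of 50% or more at 10 µM, then 40% or more on retest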
CYP2C19 act: increases human CYP2C19 enzyme activity | P33261 | recombinant CYP2C19, luciferin-H EGE luminescence; active compounds read high; 0 = fully inhibited enzyme, 1 = untreated enzyme | activation factor at 5 µM | 96,000 tested, under 10 active | AID 1025;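 active = activation factor of at least 2 at 5 µM in the primary screen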;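 note: 0 = wells with 2.5 mM tranylcypromine and 1 = vehicle-only wells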
CD11b adhes enh: increases human CD11b/CD18 adhesion to fibrinogen. P05107+P11215. K562 CD11b/CD18 adhesion to fibrinogen, ATPlite luminescence. activation, % at 10 µM. AID 1499. 93,000 compounds, 0.07% hits;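 active = 10 µM primary screen giving 50% or more activity, confirmed by 40% or more on retest at that dose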
* = called active by the depositor.

How did Cc1ccc(-c2c(C#N)c(N)nc3c2CCCC3)s1 do in these assays?
CYP2C9 inhib: -25.4; CYP2C9 activ: 1.3; CYP2C19 inhib: 21.1; Mac1 fbg inh: -12.0; CYP2C19 act: 0.8; CD11b adhes enh: -2.5

How did COCCNC(=O)C(c1ccco1)N(C(=O)Cn1nnc2ccccc21)c1ccc(C)cc1C (configuration not stated) do in these assays?
CYP2C9 inhib: 8.8; CYP2C9 activ: 0.9; CYP2C19 inhib: 20.5; Mac1 fbg inh: -28.6; CYP2C19 act: 0.8; CD11b adhes enh: 7.2

Results for COc1ccccc1OCC(=O)N(Cc1nc(-c2ccccc2)no1)C1CCCCC1 ?
CYP2C9 inhib: 43.8; CYP2C9 activ: 0.6; CYP2C19 inhib: 46.0; Mac1 fbg inh: -2.6; CYP2C19 act: 0.5; CD11b adhes enh: 10.6

Results for O=C(NNc1c2ccccc2nc2ccccc12)c1ccc(O)cc1O ?
CYP2C9 inhib: 70.8*; CYP2C9 activ: 0.3; CYP2C19 inhib: 65.8*; Mac1 fbg inh: 14.5; CYP2C19 act: 0.3; CD11b adhes enh: 26.2

How did COc1ccccc1OCC(=O)OC/C(O)=C(\C#N)c1nc2ccccc2[nH]1 do in these assays?
Mac1 fbg inh: 20.0; CD11b adhes enh: 8.1

How did COc1ccccc1NC(=O)CN1C(=O)NC(C)(C)C1=O do in these assays?
CYP2C9 inhib: -6.9; CYP2C9 activ: 1.1; CYP2C19 inhib: 13.1; Mac1 fbg inh: -7.1; CYP2C19 act: 0.9; CD11b adhes enh: 0.0

Results for CCOC(=O)N1CCN(Cc2nc3c(c(=O)n(C)c(=O)n3C)n2Cc2cccc(C)c2)CC1 ?
CYP2C9 inhib: 67.4*; CYP2C9 activ: 0.3; CYP2C19 inhib: 85.6*; Mac1 fbg inh: 14.7; CYP2C19 act: 0.1; CD11b adhes enh: -1.8

Results for Cc1nc(NC(=O)c2ccccc2)sc1-c1csc(NCCc2ccccc2)n1 ?
CYP2C9 inhib: 77.7*; CYP2C9 activ: 0.2; CYP2C19 inhib: 48.1; Mac1 fbg inh: -1.1; CYP2C19 act: 0.5; CD11b adhes enh: -5.3

How did C=CCSC1=C(C#N)C(c2ccccc2OCC)C(C#N)C(=O)N1 (configuration not stated) do in these assays?
CYP2C9 inhib: 53.7*; CYP2C9 activ: 0.5; CYP2C19 inhib: 55.3*; Mac1 fbg inh: 19.3; CYP2C19 act: 0.4; CD11b adhes enh: -2.3

What do the screens show for `COc1ccc(S(=O)(=O)N2CCN(C(=O)Cc3cccs3)CC2)cc1`?
Mac1 fbg inh: -16.1; CD11b adhes enh: 3.9

What do the screens show for `Cc1cc(C)nc(SCC(=O)OCC(=O)Nc2nc3ccccc3s2)n1`?
Mac1 fbg inh: 6.1; CD11b adhes enh: 1.7

Results for CC(=O)NC(CC(C)C)C(=O)NC(=O)NCc1ccccc1 (configuration not stated) ?
CYP2C9 inhib: -5.2; CYP2C9 activ: 1.1; CYP2C19 inhib: 19.5; Mac1 fbg inh: 5.4; CYP2C19 act: 0.8; CD11b adhes enh: -4.3

Results for COc1ccc(NS(=O)(=O)c2c(C)cc(C)cc2C)cc1 ?
CYP2C9 inhib: 92.7*; CYP2C9 activ: 0.1; CYP2C19 inhib: 87.6*; Mac1 fbg inh: 10.6; CYP2C19 act: 0.1; CD11b adhes enh: 2.4

How did CCOC(=O)CC(=O)CSc1nnc2sc3ccccc3n12 do in these assays?
CYP2C9 inhib: -131.6; CYP2C9 activ: 2.3*; CYP2C19 inhib: 8.8; Mac1 fbg inh: 6.3; CYP2C19 act: 0.9; CD11b adhes enh: -3.5

What do the screens show for `O=C(NC(=S)N(Cc1ccccc1)Cc1ccccc1)c1ccccc1F`?
CYP2C9 inhib: 53.0*; CYP2C9 activ: 0.5; CYP2C19 inhib: 21.9; Mac1 fbg inh: 9.2; CYP2C19 act: 0.8; CD11b adhes enh: 0.5

How did CN1CCc2nc(NC(=O)c3cccc(OC(F)F)c3)sc2C1 do in these assays?
CYP2C9 inhib: -3.3; CYP2C9 activ: 1; CYP2C19 inhib: 21.5; Mac1 fbg inh: -50.2; CYP2C19 act: 0.8; CD11b adhes enh: -1.8

How did O=C(Cn1nc(-c2cccc([N+](=O)[O-])c2)c2ccccc2c1=O)Nc1cccnc1 do in these assays?
CYP2C9 inhib: 75.4*; CYP2C9 activ: 0.2; CYP2C19 inhib: -0.5; Mac1 fbg inh: -8.5; CYP2C19 act: 1; CD11b adhes enh: 10.2

How did Cc1ccc(C(=O)NNC(=O)CSc2nnc(-c3ccncc3)n2C)cc1 do in these assays?
CYP2C9 inhib: 12.9; CYP2C9 activ: 0.9; CYP2C19 inhib: -2.2; CYP2C19 act: 1

How did Cc1ccc(NC(=S)/C(=C(\[O-])c2ccc(C)c([N+](=O)[O-])c2)[n+]2ccccc2)cc1C do in these assays?
CYP2C9 inhib: 69.3*; CYP2C9 activ: 0.3; CYP2C19 inhib: 37.7; CYP2C19 act: 0.6

What do the screens show for `O=C(CSc1nnc(-c2ccco2)n1Cc1ccco1)N1CCOCC1`?
CYP2C9 inhib: 0.6; CYP2C9 activ: 1; CYP2C19 inhib: 0.6; Mac1 fbg inh: -4.6; CYP2C19 act: 1; CD11b adhes enh: -0.2

What do the screens show for `Nc1c(-c2ccc(Cl)cc2)cnn1C1CCS(=O)(=O)C1` (configuration not stated)?
CYP2C9 inhib: -6.5; CYP2C9 activ: 1.1; CYP2C19 inhib: -1.1; Mac1 fbg inh: 1.4; CYP2C19 act: 1; CD11b adhes enh: -0.8

What do the screens show for `COc1ccccc1C1/C(=C(/O)c2ccc(C)cc2)C(=O)C(=O)N1CC(C)O` (configuration not stated)?
CYP2C9 inhib: 9.0; CYP2C9 activ: 0.9; CYP2C19 inhib: -5.4; CYP2C19 act: 1.1

How did Cc1ccc(C)n1-c1nc(=S)[nH][nH]1 do in these assays?
CYP2C9 inhib: 87.7*; CYP2C9 activ: 0.1; CYP2C19 inhib: 76.1*; Mac1 fbg inh: -6.8; CYP2C19 act: 0.2; CD11b adhes enh: -2.2

What do the screens show for `ONC(=Nc1ccccc1)c1ccc(Cl)cc1`?
CYP2C9 inhib: 49.1; CYP2C9 activ: 0.5; CYP2C19 inhib: 89.9*; Mac1 fbg inh: -2.3; CYP2C19 act: 0.1; CD11b adhes enh: 2.9

How did CCOC(=O)N1CCN(C(=O)c2ccccc2CCc2ccccc2)CC1 do in these assays?
CYP2C9 inhib: 87.1*; CYP2C9 activ: 0.1; CYP2C19 inhib: 77.2*; Mac1 fbg inh: -16.0; CYP2C19 act: 0.2; CD11b adhes enh: 0.2

What do the screens show for `CCC(SCC(=O)OC)C(=O)Nc1nnc(C(C)C)s1` (configuration not stated)?
CYP2C9 inhib: 6.6; CYP2C9 activ: 0.9; CYP2C19 inhib: 5.6; Mac1 fbg inh: -8.8; CYP2C19 act: 0.9; CD11b adhes enh: 1.0

What do the screens show for `c1ccc2c(c1)[nH]c1c(N3CCOCC3)ncnc12`?
CYP2C9 inhib: 52.0*; CYP2C9 activ: 0.5; CYP2C19 inhib: 12.3; Mac1 fbg inh: 4.0; CYP2C19 act: 0.9; CD11b adhes enh: -2.0

How did Cc1nn(-c2ccccc2)c(N)c1C(c1ccccc1)c1c(C)nn(-c2ccccc2)c1N do in these assays?
Mac1 fbg inh: -9.6; CD11b adhes enh: -1.0

What do the screens show for `Cc1ccc(S(=O)(=O)N2CCCN(S(=O)(=O)C3CCS(=O)(=O)C3)CC2)cc1` (configuration not stated)?
CYP2C9 inhib: -51.2; CYP2C9 activ: 1.5; CYP2C19 inhib: 27.1; Mac1 fbg inh: -21.6; CYP2C19 act: 0.7; CD11b adhes enh: -3.7

Results for Cc1ccccc1N1CCN(c2ncnc3c2cnn3Cc2ccc(Cl)cc2)CC1 ?
CYP2C9 inhib: 76.2*; CYP2C9 activ: 0.2; CYP2C19 inhib: 41.2; Mac1 fbg inh: 34.4; CYP2C19 act: 0.6; CD11b adhes enh: -0.9
